Data on 7 compounds can be found in PubChem BioAssay (EPA / NIEHS).

Results filed as inconclusive are left out. Activity calls are given as the source filed them. The calls were made as follows, unless noted: active = hit-call score of the fitted dose curve at least 0.9, where 1 is the maximum; inconclusive = response in the unintended direction; inactive = score below 0.9.

The nature of assay [1]: ATG_GAL4_TRANS: Attagene TRANS-FACTORIAL HepG2 Assay for GAL4 (Internal Marker) (AID 2282976). Conditions: HepG2 Attagene TRANS GAL4 internal marker reporter. The gist of the method: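 First, HepG2 cells were transfected with reporter units under GAL4-UAS control. Next, they were treated with chemical for 24 h. Finally, RNA was reverse-transcribed, PCR-amplified, FAM-labelled and resolved by capillary electrophoresis, with induction scored against DMSO.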

The target in assay [2] is Glucocorticoid receptor (Homo sapiens) (UniProt P04150). Description: ATG_GR_TRANS: Attagene TRANS-FACTORIAL HepG2 Assay for human Glucocorticoid Receptor (GR) (AID 2282978).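 Also: activators score as hits since higher reporter transcript over DMSO is fitted.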 Conditions: HepG2 Attagene TRANS GR reporter, mRNA transcription. The method in brief: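 HepG2 cells transiently transfected with multiplexed reporter units in which chimeric NR-GAL4 proteins drive GAL4-UAS reporters; 24 h compound exposure. Reporter mRNA measured by RT-PCR, 6-FAM labelling, HpaI digestion and capillary electrophoresis; gain-of-signal fitted versus DMSO.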
Sequence of Glucocorticoid receptor (Homo sapiens) (P04150 whole entry, looked up, the tested form may be a part): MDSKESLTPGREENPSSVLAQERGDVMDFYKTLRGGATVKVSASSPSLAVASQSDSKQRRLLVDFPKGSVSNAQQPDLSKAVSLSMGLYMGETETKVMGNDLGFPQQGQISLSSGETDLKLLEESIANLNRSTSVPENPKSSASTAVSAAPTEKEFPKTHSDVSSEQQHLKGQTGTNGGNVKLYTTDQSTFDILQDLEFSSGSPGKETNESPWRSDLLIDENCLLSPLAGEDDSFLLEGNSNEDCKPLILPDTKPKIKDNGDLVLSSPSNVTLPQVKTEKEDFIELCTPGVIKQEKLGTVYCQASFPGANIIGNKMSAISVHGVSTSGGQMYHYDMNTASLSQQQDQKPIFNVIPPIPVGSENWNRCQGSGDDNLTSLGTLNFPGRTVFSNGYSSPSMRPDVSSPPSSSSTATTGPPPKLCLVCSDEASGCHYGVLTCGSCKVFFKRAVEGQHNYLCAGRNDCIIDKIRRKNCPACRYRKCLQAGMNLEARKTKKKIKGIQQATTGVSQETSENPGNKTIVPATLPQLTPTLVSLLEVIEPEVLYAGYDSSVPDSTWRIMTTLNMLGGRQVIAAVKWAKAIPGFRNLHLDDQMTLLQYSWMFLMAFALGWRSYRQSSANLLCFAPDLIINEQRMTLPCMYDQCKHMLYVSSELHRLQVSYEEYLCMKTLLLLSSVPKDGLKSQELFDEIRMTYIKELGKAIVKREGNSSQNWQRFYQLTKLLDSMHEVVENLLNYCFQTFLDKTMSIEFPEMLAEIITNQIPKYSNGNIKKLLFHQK

In assay [3] the target is Nuclear receptor subfamily 4 group A member 2 (Homo sapiens) (UniProt P43354). Nature of the assay: ATG_NURR1_TRANS: Attagene TRANS-FACTORIAL HepG2 Assay for human Nuclear Receptor Related Protein 1 (NURR1) (AID 2282985). Conditions: HepG2 Attagene TRANS reporter, mRNA readout. The gist of the method: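 Reporter transcript induction, measured by RT-PCR with fluorescent labelling, HpaI digestion and capillary electrophoresis, after 24 hr dosing of human HepG2 cells transiently expressing an exogenous NR-Gal4 fusion with GAL4-UAS-driven reporters; DMSO as baseline.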
Sequence of Nuclear receptor subfamily 4 group A member 2 (Homo sapiens) (P43354 whole entry, looked up, the tested form may be a part): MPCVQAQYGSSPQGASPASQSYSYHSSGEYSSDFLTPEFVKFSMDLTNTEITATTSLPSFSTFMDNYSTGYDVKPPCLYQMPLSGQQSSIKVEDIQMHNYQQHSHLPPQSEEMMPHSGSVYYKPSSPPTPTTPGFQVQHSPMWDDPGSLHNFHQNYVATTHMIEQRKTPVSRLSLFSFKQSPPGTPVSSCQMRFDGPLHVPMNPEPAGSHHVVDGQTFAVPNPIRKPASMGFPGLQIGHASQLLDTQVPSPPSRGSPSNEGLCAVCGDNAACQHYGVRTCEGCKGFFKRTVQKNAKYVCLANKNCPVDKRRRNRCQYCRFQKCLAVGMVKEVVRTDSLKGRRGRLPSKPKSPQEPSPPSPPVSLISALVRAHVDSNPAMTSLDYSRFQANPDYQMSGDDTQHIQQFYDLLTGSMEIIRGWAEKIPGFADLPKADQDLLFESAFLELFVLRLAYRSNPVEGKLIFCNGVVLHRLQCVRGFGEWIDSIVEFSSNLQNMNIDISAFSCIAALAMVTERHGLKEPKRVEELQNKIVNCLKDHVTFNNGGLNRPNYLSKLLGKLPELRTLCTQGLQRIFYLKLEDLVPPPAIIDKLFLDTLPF

For assay [4], the target named is Peroxisome proliferator-activated receptor gamma (Homo sapiens) (UniProt P37231). Nature of the assay: ATG_PPARg_TRANS: Attagene TRANS-FACTORIAL HepG2 Assay for human Peroxisome Proliferator-activated Receptor-gamma (PPARg) (AID 2283007). The gist of the method:
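HepG2 cells transiently transfected with multiplexed GAL4-UAS reporter units and exogenous chimeric NR-Gal4 proteins; reporter mRNA quantified after 24 h compound exposure by RT-PCR, fluorescent labelling, HpaI digestion and capillary electrophoresis; gain-of-signal fitted versus DMSO baseline.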

Assay [5] has as its target human RAR-related Orphan Receptor beta (RORb), RORB (gene 6096) (UniProt Q92753). Description: ATG_RORb_TRANS: Attagene TRANS-FACTORIAL HepG2 Assay for human RAR-related Orphan Receptor beta (RORb) (AID 2283010). The gist of the method: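 Transfect HepG2 with multiple GAL4-UAS reporter transcription units; dose chemicals for 24 h; isolate RNA, reverse-transcribe and PCR-amplify reporter sequences; label, digest and resolve fragments by capillary electrophoresis; fit increases relative to DMSO.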

Assay [6] has as its target human Thyroid Receptor alpha (THRa1), THRA (gene 7067) (UniProt P10827). Nature of the assay: ATG_THRa1_TRANS: Attagene TRANS-FACTORIAL HepG2 Assay for human Thyroid Receptor alpha (THRa1) (AID 2283014). The method in brief: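 Reporter transcript induction, read by capillary electrophoresis of 6-FAM-labelled RT-PCR products, reflects activity of a transfected THRa1-Gal4 fusion in HepG2 liver cells. Cells were dosed for 24 h; activity was fitted in the positive direction against DMSO.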

A short description of assay [7]: TOX21_p53_BLA_p2_viability: Viability Assessment in the Tox21 HCT-116 p53 Agonism Beta-lactamase Assay, Phase 2 (AID 2283591).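 Also: compound exposure lasted 16 h at 37 °C; actives lower the ATP signal meaning cytotoxicity.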 The method in brief:
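Cytotoxicity readout: CellTiter-Glo ATP luminescence, 30 min at room temperature, after the beta-lactamase read. Cells were HCT116 exposed 16 h at 37C to compounds pin-transferred at 217-fold dilution from DMSO stocks.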

A short description of assay [8]: TOX21_p53_BLA_p3_viability: Viability Assessment in the Tox21 HCT-116 p53 Agonism Beta-lactamase Assay, Phase 3 (AID 2283593).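 Also: cells exposed to compound for 16 h before reading.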 The method in brief:
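Cellular ATP was quantified by CellTiter-Glo luminescence, read after 30 min at room temperature. Beforehand, HCT116 cells (4000/well) received compound 5 h post-seeding, 217-fold diluted from DMSO, then incubated 16 h at 37C.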

A short description of assay [9]: TOX21_p53_BLA_p4_viability: Viability Assessment in the Tox21 HCT-116 p53 Agonism Beta-lactamase Assay, Phase 4 (AID 2283597).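 Also: hits lower the luminescence signal meaning cytotoxicity.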 The gist of the method: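 Readout: ATP luminescence (CellTiter-Glo), measured 30 min after reagent addition at RT. The reagent followed a 2 h CCF4-AM incubation, and the cells had been exposed to compound for 16 h at 37C.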
Assay [10] can be described thus: CCTE_Harrill_HTTr_Apoptosis_MCF7: CCTE's 6-hour Apoptosis Assessment for the High-Throughput Transcriptomics (HTTr) Platform, in MCF-7 cells cultured in DMEM + 10% fetal bovine serum, Harrill Lab (AID 2284011; active = hit-call score of the fitted dose curve at least 0.9, where 1 is the maximum; inactive = score below 0.9). The method in brief:
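MCF-7 (DMEM + 10% FBS), 384-well; 8-pt dilution series, 6 h chemical exposure; caspase-3/7 activation via CellEvent Caspase 3/7 Green, HCI; bidirectional fit vs DMSO.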

The target of assay [11] is Oxysterols receptor LXR-beta (Homo sapiens) (UniProt P55055). Description: ATG_LXRb_TRANS: Attagene TRANS-FACTORIAL HepG2 Assay for human Liver X Receptor beta (LXRb) (AID 2282981). Conditions: HepG2 Attagene TRANS GAL4-LXRb reporter, mRNA. The method in brief:
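After 24 h chemical treatment of transfected HepG2 cells carrying exogenous NR-Gal4 chimeras, reporter mRNA was quantified by fluorescent RT-PCR and capillary electrophoresis; activity taken as increase over DMSO controls.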

For assay [12], the target named is human Peroxisome Proliferator-activated Receptor alpha (PPARa), PPARA (gene 5465) (UniProt Q07869). Description: ATG_PPARa_TRANS: Attagene TRANS-FACTORIAL HepG2 Assay for human Peroxisome Proliferator-activated Receptor alpha (PPARa) (AID 2283001). The gist of the method: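 Reporter transcripts quantified by RT-PCR plus capillary electrophoresis after 24 h treatment, fitted upward relative to DMSO. Cells: human HepG2 transiently carrying multiple GAL4-UAS reporter units driven by NR-Gal4 chimeras.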
Sequence of human Peroxisome Proliferator-activated Receptor alpha (PPARa), PPARA (gene 5465) (Q07869 whole entry, looked up, the tested form may be a part): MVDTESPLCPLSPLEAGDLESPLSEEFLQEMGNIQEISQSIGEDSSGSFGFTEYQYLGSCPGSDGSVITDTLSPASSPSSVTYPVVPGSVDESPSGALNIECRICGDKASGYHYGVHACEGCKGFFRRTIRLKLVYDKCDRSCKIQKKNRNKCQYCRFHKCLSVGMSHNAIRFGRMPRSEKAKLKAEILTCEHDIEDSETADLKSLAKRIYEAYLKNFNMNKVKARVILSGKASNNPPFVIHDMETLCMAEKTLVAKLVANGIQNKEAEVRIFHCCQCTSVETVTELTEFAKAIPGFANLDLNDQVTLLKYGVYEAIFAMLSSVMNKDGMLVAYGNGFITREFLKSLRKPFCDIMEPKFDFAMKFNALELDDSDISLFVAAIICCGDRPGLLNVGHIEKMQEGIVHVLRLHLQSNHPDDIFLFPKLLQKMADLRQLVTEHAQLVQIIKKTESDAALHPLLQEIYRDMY

The target in assay [13] is human Vitamin D Receptor (VDR), VDR (gene 7421) (UniProt P11473). Nature of the assay: ATG_VDR_TRANS: Attagene TRANS-FACTORIAL HepG2 Assay for human Vitamin D Receptor (VDR) (AID 2283022). The method in brief: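 Steps: transfect HepG2 with GAL4-UAS-driven reporter constructs; dose compounds 24 h; isolate RNA, reverse-transcribe, PCR-amplify with 6-FAM-labelled primer extension and HpaI digestion; quantify fragments by capillary electrophoresis relative to DMSO.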

Assay [14] has as its target Bile acid receptor (Homo sapiens) (UniProt Q96RI1). Description: ATG_IR1_CIS: Attagene CIS-FACTORIAL HepG2 Assay for human Nuclear Receptor Subfamily 1 Group H Member 4 (NR1H4), IR1 submotif (AID 2282946; active = hit-call score of the fitted dose curve at least 0.9, where 1 is the maximum; inactive = score below 0.9). Conditions: IR1 reporter transcription, actives raise or lower the signal. The gist of the method: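 HepG2 cells transiently transfected with multiplexed cis-element reporter units read endogenous transcription factor activity. After 24 h compound exposure, reporter mRNA was quantified by RT-PCR, fluorescent labelling, HpaI digestion and capillary electrophoresis; bidirectional fitting versus DMSO baseline.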

Assay [15] in a line: ATG_M_32_TRANS: Attagene TRANS-FACTORIAL HepG2 Assay for M32 Transcription Factor (Internal Marker) (AID 2282984).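 Also: transcript level of a background control reporter unit measured by RT-PCR and capillary electrophoresis.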 Conditions: HepG2 Attagene TRANS M32 internal marker reporter. The method in brief:
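Internal background reporter in transfected HepG2: after 24 h chemical exposure, RNA reverse-transcribed, reporter cDNA amplified, fluorescently labelled and HpaI-cut, then sized by capillary electrophoresis. Gain of signal fitted against DMSO control.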

The target of assay [16] is human Peroxisome Proliferator-activated Receptor delta (PPARd), PPARD (gene 5467) (UniProt Q03181). Description: ATG_PPARd_TRANS: Attagene TRANS-FACTORIAL HepG2 Assay for human Peroxisome Proliferator-activated Receptor delta (PPARd) (AID 2283002). The gist of the method: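 Read-out is induced reporter mRNA, quantified by RT-PCR with fluorescent labelling and capillary electrophoresis after 24 h dosing. Cells are HepG2 transiently carrying multiple GAL4-UAS reporter units driven by exogenous NR-GAL4 chimeras; DMSO serves as baseline.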
Sequence of human Peroxisome Proliferator-activated Receptor delta (PPARd), PPARD (gene 5467) (Q03181 whole entry, looked up, the tested form may be a part): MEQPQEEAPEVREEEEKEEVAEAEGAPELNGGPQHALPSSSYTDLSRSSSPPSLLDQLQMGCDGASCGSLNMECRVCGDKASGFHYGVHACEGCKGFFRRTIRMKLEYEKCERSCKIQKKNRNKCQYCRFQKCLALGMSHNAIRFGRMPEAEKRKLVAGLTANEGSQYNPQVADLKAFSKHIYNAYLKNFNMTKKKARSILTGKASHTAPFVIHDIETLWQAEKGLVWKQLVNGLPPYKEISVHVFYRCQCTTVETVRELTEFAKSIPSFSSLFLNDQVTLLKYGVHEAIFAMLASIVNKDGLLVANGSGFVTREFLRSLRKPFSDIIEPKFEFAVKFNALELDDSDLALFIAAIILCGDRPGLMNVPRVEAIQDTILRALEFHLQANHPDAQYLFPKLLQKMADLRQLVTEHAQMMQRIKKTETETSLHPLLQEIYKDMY

In assay [17] the target is Nuclear receptor subfamily 1 group I member 3 (Homo sapiens) (UniProt Q14994). Nature of the assay: ATG_CAR_TRANS: Attagene TRANS-FACTORIAL HepG2 Assay for human Constitutive Androstane Receptor (CAR) (AID 2282969).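 Also: activators raise reporter mRNA above DMSO so AC50 marks induction.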 Conditions: HepG2 Attagene TRANS-FACTORIAL CAR reporter. The method in brief:
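Signal is reporter mRNA induction relative to DMSO, measured 24 h after dosing by RT-PCR with fluorescent primer extension and capillary electrophoresis. Human HepG2 liver cells carried transiently transfected chimeric NR-Gal4/GAL4-UAS reporter constructs.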

Assay [18] has as its target Retinoic acid receptor alpha (Homo sapiens) (UniProt P10276). Nature of the assay: ATG_DR5_RAR_CIS: Attagene CIS-FACTORIAL HepG2 Assay for human Retinoic Acid Receptor Alpha (RARE), DR5 submotif (AID 2282934; active = hit-call score of the fitted dose curve at least 0.9, where 1 is the maximum; inactive = score below 0.9). Conditions: HepG2 Attagene cis-factorial RARE DR5 reporter, mRNA; actives raise or lower the signal. The gist of the method:
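Reporter transcripts from a DR5-regulated unit, measured via RT-PCR plus capillary electrophoresis, reflect endogenous RAR activity in transiently transfected human HepG2 liver cells. Exposure lasted 24 h; gain or loss of signal scored against DMSO.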

For assay [19], the target named is Oxysterols receptor LXR-alpha (Homo sapiens) (UniProt Q13133). Description: ATG_LXRa_TRANS: Attagene TRANS-FACTORIAL HepG2 Assay for human Liver X Receptor alpha (LXRa) (AID 2282980). Conditions: HepG2 Attagene TRANS reporter, LXRa transactivation. The gist of the method: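 Transfect HepG2 with GAL4-UAS multiplex reporter constructs (TRANS format, chimeric receptor-GAL4); treat 24 h; extract RNA, reverse-transcribe, PCR-amplify, FAM-label, HpaI-digest; resolve fragments by capillary electrophoresis. Upward response vs DMSO.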

Sequence of human Thyroid Receptor alpha (THRa1), THRA (gene 7067) (P10827 whole entry, looked up, the tested form may be a part): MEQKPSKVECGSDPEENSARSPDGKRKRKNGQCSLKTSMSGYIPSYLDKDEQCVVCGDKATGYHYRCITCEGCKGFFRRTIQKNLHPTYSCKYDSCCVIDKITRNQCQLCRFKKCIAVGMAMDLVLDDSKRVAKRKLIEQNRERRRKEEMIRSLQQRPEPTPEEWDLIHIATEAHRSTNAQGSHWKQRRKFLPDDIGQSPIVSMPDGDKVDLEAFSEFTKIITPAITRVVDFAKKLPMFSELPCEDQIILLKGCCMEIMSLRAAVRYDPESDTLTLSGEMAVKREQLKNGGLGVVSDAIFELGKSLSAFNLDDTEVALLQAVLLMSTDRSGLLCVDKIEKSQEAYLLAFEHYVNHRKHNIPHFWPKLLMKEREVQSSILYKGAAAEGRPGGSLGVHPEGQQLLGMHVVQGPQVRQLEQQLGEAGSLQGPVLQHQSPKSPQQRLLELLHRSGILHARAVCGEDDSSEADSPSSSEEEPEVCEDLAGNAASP
Sequence of human RAR-related Orphan Receptor beta (RORb), RORB (gene 6096) (Q92753 whole entry, looked up, the tested form may be a part): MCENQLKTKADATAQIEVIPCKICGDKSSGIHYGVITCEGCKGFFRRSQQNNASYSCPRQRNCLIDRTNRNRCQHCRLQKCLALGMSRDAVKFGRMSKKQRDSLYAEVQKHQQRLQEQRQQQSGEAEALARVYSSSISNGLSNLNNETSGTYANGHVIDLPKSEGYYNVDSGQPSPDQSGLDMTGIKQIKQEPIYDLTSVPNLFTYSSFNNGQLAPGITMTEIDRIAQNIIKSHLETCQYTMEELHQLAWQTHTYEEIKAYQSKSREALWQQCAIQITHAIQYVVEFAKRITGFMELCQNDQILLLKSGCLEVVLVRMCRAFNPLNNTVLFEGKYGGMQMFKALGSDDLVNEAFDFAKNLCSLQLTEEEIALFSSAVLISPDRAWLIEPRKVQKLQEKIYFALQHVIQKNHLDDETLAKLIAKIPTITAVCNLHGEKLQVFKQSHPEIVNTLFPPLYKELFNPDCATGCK
Sequence of Peroxisome proliferator-activated receptor gamma (Homo sapiens) (P37231 whole entry, looked up, the tested form may be a part): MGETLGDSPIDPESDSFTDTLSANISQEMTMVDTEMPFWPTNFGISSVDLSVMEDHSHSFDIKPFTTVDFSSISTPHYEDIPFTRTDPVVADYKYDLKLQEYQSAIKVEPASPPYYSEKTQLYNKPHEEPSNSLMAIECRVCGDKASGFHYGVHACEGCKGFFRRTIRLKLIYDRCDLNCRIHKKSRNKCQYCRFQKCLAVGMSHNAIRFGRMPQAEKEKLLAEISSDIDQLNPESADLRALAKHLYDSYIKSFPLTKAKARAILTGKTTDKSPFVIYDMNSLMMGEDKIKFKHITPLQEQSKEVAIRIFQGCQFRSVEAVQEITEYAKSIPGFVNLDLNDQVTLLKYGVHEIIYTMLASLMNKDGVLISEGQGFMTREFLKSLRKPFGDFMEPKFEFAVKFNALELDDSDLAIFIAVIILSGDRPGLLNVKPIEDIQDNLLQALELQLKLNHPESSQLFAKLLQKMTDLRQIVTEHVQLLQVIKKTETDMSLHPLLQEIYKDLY
Sequence of Retinoic acid receptor alpha (Homo sapiens) (P10276 whole entry, looked up): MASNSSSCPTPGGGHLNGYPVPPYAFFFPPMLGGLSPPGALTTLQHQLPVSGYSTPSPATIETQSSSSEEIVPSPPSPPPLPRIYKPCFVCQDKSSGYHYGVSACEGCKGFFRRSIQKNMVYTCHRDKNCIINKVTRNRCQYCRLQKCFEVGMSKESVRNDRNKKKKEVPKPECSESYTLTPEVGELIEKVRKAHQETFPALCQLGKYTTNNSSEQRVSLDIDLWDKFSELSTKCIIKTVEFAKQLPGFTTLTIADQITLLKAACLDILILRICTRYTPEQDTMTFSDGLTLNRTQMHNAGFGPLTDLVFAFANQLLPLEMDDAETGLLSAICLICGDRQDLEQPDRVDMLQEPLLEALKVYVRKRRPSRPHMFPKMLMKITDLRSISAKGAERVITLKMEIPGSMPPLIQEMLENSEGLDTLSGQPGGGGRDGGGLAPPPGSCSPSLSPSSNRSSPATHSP
Sequence of Bile acid receptor (Homo sapiens) (Q96RI1 whole entry, looked up): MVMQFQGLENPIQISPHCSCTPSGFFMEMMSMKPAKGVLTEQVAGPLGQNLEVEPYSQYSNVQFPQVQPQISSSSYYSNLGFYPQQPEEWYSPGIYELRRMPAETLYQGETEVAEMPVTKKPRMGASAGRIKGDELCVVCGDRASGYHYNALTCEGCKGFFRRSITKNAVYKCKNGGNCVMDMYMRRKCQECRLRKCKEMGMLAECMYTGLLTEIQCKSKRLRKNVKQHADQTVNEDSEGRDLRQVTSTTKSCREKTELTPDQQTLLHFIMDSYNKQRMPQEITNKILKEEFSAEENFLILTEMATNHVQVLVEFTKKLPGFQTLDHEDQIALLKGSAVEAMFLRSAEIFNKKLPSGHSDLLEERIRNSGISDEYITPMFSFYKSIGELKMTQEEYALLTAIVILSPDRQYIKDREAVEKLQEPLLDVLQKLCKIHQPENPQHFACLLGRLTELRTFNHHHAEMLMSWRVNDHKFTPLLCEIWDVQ

Regarding `CC1(C)[C@H](C(=O)O[C@H](C#N)c2cccc(Oc3ccccc3)c2)[C@@H]1C=C(Br)Br`, the outcome in assay [1], in assay [2], in [3], in [5], in assay [6] and in assay [7] was inactive. In addition, the result in assay [8], in assay [9] and in [10] was inactive. Moreover, the half-maximal activity concentration (AC50) in assay [4] was 2940 nM (active).

Take `O=[N+]([O-])c1ccc(Cl)cc1`: the compound was classed as inactive in [2], in assay [11], in assay [3], in assay [12], in assay [13] and in [7]. Besides, the compound was classed as inactive in assay [8], in assay [9] and in assay [10].

For `CCc1cc(C)cc(CC)c1-c1c(OC(=O)C(C)(C)C)n2n(c1=O)CCOCC2`, the compound was called inactive in [14], in assay [1], in assay [15], in assay [3], in [16] and in [5]. Also, the outcome in assay [10] was inactive.

`c1ccc(P(c2ccccc2)c2ccccc2)cc1`: the compound was called inactive in assay [17], in assay [2], in assay [15], in assay [16], in assay [7] and in assay [8]. Further, the outcome in assay [9] was inactive.

`Oc1cc(Cl)ccc1Cl`: the call in assay [18], in assay [1], in assay [2], in [15], in [12] and in assay [16] was inactive. For the same compound, the result in assay [4], in assay [8], in assay [9] and in assay [10] was inactive.

For `CCOC(=O)N(C)N=O`, the compound was called inactive in assay [18], in assay [1], in assay [19], in assay [11], in [12] and in [16]. Besides, the result in assay [4], in assay [6], in assay [7], in [8] and in assay [10] was inactive.

Regarding `O=C(NCNC(=O)NC1C(=O)NC(=O)N1CO)NC1C(=O)NC(=O)N1CO` (stereo unspecified), the result in assay [18], in assay [14], in assay [16], in [4], in assay [5] and in assay [6] was inactive. Further, the compound was called inactive in assay [9].

As usually defined, the AC50 is the concentration giving half of the maximal activity seen.
